# Where two headings read alike, the source gives them in different places.
# Assays:
# Set-up in all cases: species or system human, MV4-11 + K-562 + COLO205 + SK-N-BE2 + OVCAR-8
# [1] = test system: CSNK1D; settings: read-out: apparent Kd, n = 1
# [2] = test system: CSNK1E; settings: read-out: apparent Kd, n = 1
# [3] = test system: MAPK14; settings: read-out: apparent Kd, n = 1
# [4] = test system: MAPKAPK2; settings: read-out: apparent Kd, n = 1
# [5] = test system: FN3KRP; settings: read-out: apparent Kd; compound concentrations: 100 nM and 1000 nM (sheet 'Samples'), CATDS: 4.0325276132441398E-2; n = 1
# [6] = test system: FN3K; settings: read-out: apparent Kd; compound concentrations: 100 nM and 1000 nM (sheet 'Samples'), CATDS: 3.5729467318233003E-2; n = 1
# [7] = test system: MAPK1; settings: read-out: apparent Kd; compound concentrations: 100 nM and 1000 nM (sheet 'Samples'), CATDS: 3.8538636035205603E-2; n = 1
# [8] = test system: MAPK8; settings: read-out: apparent Kd; compound concentrations: 100 nM and 1000 nM (sheet 'Samples'), CATDS: 4.79247089655142E-2; n = 1
# [9] = test system: MAPK9; settings: read-out: apparent Kd, compound concentrations: 100 nM and 1000 nM (sheet 'Samples'), n = 1
# [10] = test system: NUAK2; settings: read-out: apparent Kd; compound concentrations: 100 nM and 1000 nM (sheet 'Samples'), CATDS: 3.7503176439752997E-2; n = 1
# [11] = test system: PAK6; settings: read-out: apparent Kd; compound concentrations: 100 nM and 1000 nM (sheet 'Samples'), CATDS: 3.6851014087153897E-2; n = 1
# [12] = test system: PDXK; settings: read-out: apparent Kd; compound concentrations: 100 nM and 1000 nM (sheet 'Samples'), CATDS: 4.2866477052702801E-2; n = 1
# [13] = test system: PRKD1; settings: read-out: apparent Kd; compound concentrations: 100 nM and 1000 nM (sheet 'Samples'), CATDS: 5.7643815107824597E-2; n = 1
# [14] = test system: PRKD2; settings: read-out: apparent Kd; compound concentrations: 100 nM and 1000 nM (sheet 'Samples'), CATDS: 6.6871929523774506E-2; n = 1
# [15] = test system: PRKD3; settings: read-out: apparent Kd; compound concentrations: 100 nM and 1000 nM (sheet 'Samples'), CATDS: 6.6409082952543802E-2; n = 1
# [16] = test system: RIPK2; settings: read-out: apparent Kd; compound concentrations: 100 nM and 1000 nM (sheet 'Samples'), CATDS: 4.9490640044255602E-2; n = 1
# [17] = test system: CSNK1A1; settings: read-out: apparent Kd; compound concentrations: 100 nM and 1000 nM (sheet 'Samples'), CATDS: 0.128304526213217; n = 1
# [18] = test system: CLK1; settings: read-out: apparent Kd; compound concentrations:100 nM and 1000 nM (sheet 'Samples'); n = 1
# [19] = test system: CLK4; settings: read-out: apparent Kd, n = 1
# [20] = test system: DYRK1A; settings: read-out: apparent Kd, n = 1
# [21] = test system: GSK3B; settings: read-out: apparent Kd; compound concentrations:100 nM and 1000 nM (sheet 'Samples'); n = 1
# [22] = test system: ILK; settings: read-out: apparent Kd; compound concentrations: 100 nM and 1000 nM (sheet 'Samples'), CATDS: 0.22050260792915999; n = 1
# [23] = test system: IRAK3; settings: read-out: apparent Kd; compound concentrations: 100 nM and 1000 nM (sheet 'Samples'), CATDS: 0.257263100547858; n = 1
# [24] = test system: RET; settings: read-out: apparent Kd; compound concentrations: 100 nM and 1000 nM (sheet 'Samples'), CATDS: 0.29305960370360601; n = 1
# [25] = test system: CSNK2A1;CSNK2A3; settings: read-out: apparent Kd; compound concentrations: 100 nM and 1000 nM (sheet 'Samples'), CATDS: 0.28521766566088902; n = 1
# [26] = test system: CSNK2A2; settings: read-out: apparent Kd; compound concentrations: 100 nM and 1000 nM (sheet 'Samples'), CATDS: 0.32436684951211903; n = 1
# [27] = compound concentrations:100 nM and 1000 nM (sheet 'Samples')
smiles,measurement,setting,value
N#Cc1ccc(Oc2nccc(-c3c(-c4ccc(F)cc4)ncn3C3CCNCC3)n2)cc1 [SB-242721],potency estimated from few doses,[1]; [27],710 nM
same,potency estimated from few doses,[2]; [27],1740 nM
same,potency estimated from few doses,[3]; [27],844 nM
same,potency estimated from few doses,[4]; [27],496 nM
Cc1nccc(-c2c(-c3ccc(F)cc3)ncn2CCCN2CCOCC2)n1.Cl [SB-282975-A],potency estimated from few doses,"[1]; compound concentrations: 100 nM and 1000 nM (sheet 'Samples'), CATDS: 0.65749239951041605",74.7 nM
same,potency estimated from few doses,"[2]; compound concentrations: 100 nM and 1000 nM (sheet 'Samples'), CATDS: 0.24800542383641",505 nM
same,potency estimated from few doses,"[3]; compound concentrations: 100 nM and 1000 nM (sheet 'Samples'), CATDS: 0.18964189775036899",1100 nM
same,potency estimated from few doses,"[4]; compound concentrations: 100 nM and 1000 nM (sheet 'Samples'), CATDS: 0.19328139808162401",1030 nM
CC(CO)Nc1cc(-c2[nH]c3cccnc3c2-c2ccc(F)cc2)ccn1.Cl (stereo not drawn) [RO3202312-001],potency estimated from few doses,"[1]; compound concentrations: 100 nM and 1000 nM (sheet 'Samples'), CATDS: 9.2931032054770199E-2",48.2 nM
same,potency estimated from few doses,"[2]; compound concentrations: 100 nM and 1000 nM (sheet 'Samples'), CATDS: 6.9907661952316402E-2",115 nM
same,potency estimated from few doses,[5],967 nM
same,potency estimated from few doses,[6],1990 nM
same,potency estimated from few doses,"[3]; compound concentrations: 100 nM and 1000 nM (sheet 'Samples'), CATDS: 0.154329578320028",12.1 nM
same,potency estimated from few doses,[7],1240 nM
same,potency estimated from few doses,[8],440 nM
same,potency estimated from few doses,[9]; CATDS: 0.13086781986766799,18.6 nM
same,potency estimated from few doses,"[4]; compound concentrations: 100 nM and 1000 nM (sheet 'Samples'), CATDS: 0.22131403995385401",4.81 nM
same,potency estimated from few doses,[10],1450 nM
same,potency estimated from few doses,[11],1620 nM
same,potency estimated from few doses,[12],716 nM
same,potency estimated from few doses,[13],219 nM
same,potency estimated from few doses,[14],132 nM
same,potency estimated from few doses,[15],135 nM
same,potency estimated from few doses,[16],386 nM
Fc1ccc(-c2ncn(CCCNCc3ccccc3)c2-c2ccncc2)cc1 [SB-210486],potency estimated from few doses,[17],1360 nM
same,potency estimated from few doses,"[1]; compound concentrations: 100 nM and 1000 nM (sheet 'Samples'), CATDS: 0.26868989903925999",280 nM
same,potency estimated from few doses,"[2]; compound concentrations: 100 nM and 1000 nM (sheet 'Samples'), CATDS: 0.162916255761588",716 nM
same,potency estimated from few doses,"[3]; compound concentrations: 100 nM and 1000 nM (sheet 'Samples'), CATDS: 0.19130895998185199",509 nM
same,potency estimated from few doses,[9]; CATDS: 0.114122400306413,2070 nM
same,potency estimated from few doses,"[4]; compound concentrations: 100 nM and 1000 nM (sheet 'Samples'), CATDS: 0.22954264686774201",363 nM
O=c1[nH]cc(-c2ccc(O)cc2)c2sc(-c3ccncc3)cc12 [GSK1033723A],potency estimated from few doses,[18],471 nM
same,potency estimated from few doses,[19]; [27],148 nM
same,potency estimated from few doses,[20]; [27],1550 nM
same,potency estimated from few doses,[21],1220 nM
COc1cc(/C=N/Nc2ncnc3c2cnn3C(C)C)ccc1O [GW644007X],potency estimated from few doses,"[19]; compound concentrations: 100 nM and 1000 nM (sheet 'Samples'), CATDS: 0.240063768784822",1750 nM
same,potency estimated from few doses,[22],2110 nM
same,potency estimated from few doses,[23],1520 nM
same,potency estimated from few doses,[24],1190 nM
N=C1N=C(N)S/C1=C\c1ccc2ncccc2c1 [RO4509407-000],potency estimated from few doses,"[19]; compound concentrations: 100 nM and 1000 nM (sheet 'Samples'), CATDS: 0.20208548416979799",1310 nM
same,potency estimated from few doses,[25],612 nM
same,potency estimated from few doses,[26],488 nM
same,potency estimated from few doses,"[20]; compound concentrations: 100 nM and 1000 nM (sheet 'Samples'), CATDS: 0.224085831089785",1010 nM

# From article PMC11062922 (Nature Chemical Biology, 2023)
